This is a sample that favours compounds with a hit; in the whole collection about 3.2% have one here.
ClpP mod: qHTS Assay for Activators of ClpP; 340,000 tested, 1.9% active; purified B. subtilis ClpP, FRET peptide cleavage, 20 min; ATP-dependent Clp protease proteolytic subunit (Bacillus subtilis (strain 168)), P80244; Potency, µM (series often up to 57.5 µM), without a hit: top-dose activity change, negative = active; active means well fitted falling curve with a large enough effect; inconclusive means small, poorly fitted or top-dose-only effect; inactive means no such curve, though single readings can be large or run the other way; further: the source files actives as falling curves though it sought activators and does not explain the sign; nearly all actives have a fitted effect of over 65% in size
Target sequence (P80244 whole entry, looked up): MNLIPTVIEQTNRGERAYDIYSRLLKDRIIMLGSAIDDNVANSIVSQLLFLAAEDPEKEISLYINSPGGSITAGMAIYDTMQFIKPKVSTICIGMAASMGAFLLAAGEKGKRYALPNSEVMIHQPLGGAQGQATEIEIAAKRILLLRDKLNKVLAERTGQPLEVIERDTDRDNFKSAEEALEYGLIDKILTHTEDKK
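Buffer: 100 mM Tris/HCl pH8, 100 mM KCl, 0.05% low protease BSA, 2.5% glycerol, 0.01% Tween-20. ClpP 10 microg/mL final; 20 min RT; delta FRET normalized to ADEP and DMSO controls.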
GLP1R ag: qHTS of GLP-1 Receptor Agonists; Glucagon-like peptide 1 receptor (Homo sapiens), P43220; HEK293 GLP-1R CRE-luciferase, luminescence, 4-6 h; cells express a hypersensitive GLP-1R form; Potency, µM (top dose mostly 45.6 µM), for inactives: at the top dose activation, most hits filed as activators; 380,000 tested, 0.007% active; AID 624172, 2012; further: % of control where 0% means no effect
Target sequence (P43220 whole entry, looked up): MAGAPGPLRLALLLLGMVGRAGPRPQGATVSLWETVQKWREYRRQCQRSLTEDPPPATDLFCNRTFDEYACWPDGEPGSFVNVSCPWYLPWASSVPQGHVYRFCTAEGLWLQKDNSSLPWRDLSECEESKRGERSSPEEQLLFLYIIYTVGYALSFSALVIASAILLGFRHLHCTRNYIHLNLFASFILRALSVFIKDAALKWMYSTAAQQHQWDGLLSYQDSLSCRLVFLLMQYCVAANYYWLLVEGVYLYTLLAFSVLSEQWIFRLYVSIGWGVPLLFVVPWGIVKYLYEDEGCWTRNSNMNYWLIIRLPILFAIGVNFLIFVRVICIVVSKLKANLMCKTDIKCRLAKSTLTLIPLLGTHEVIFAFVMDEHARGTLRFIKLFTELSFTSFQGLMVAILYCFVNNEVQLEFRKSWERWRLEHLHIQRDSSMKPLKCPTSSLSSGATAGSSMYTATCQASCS
GLP-1R inv ag: qHTS of GLP-1 Receptor Inverse Agonists (Inhibition Mode) | Glucagon-like peptide 1 receptor (Homo sapiens), P43220 | HEK293 GLP-1R CRE-luciferase, luminescence, 24 h; GLP-1R form is constitutively active | Potency, µM (top dose mostly 38.3 µM), inactives show top-dose activity change, negative = inhibition, actives largely listed as inhibitors | 410,000 tested, 1.6% active; further: on the % scale 0 is the no-effect control and ±100 the full control effect; nearly all actives have a fitted effect of over 55% in size
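Constitutively active GLP-1R drives a cAMP-responsive luciferase in stably transfected HEK293 cells; test compounds are added after overnight (12 h) attachment and left 24 hr, and signal loss in luminescence marks inhibition.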
HEK293 tox: qHTS of GLP-1 Receptor Inverse Agonists: Cytotox Screen. HEK293 cAMP-luciferase reporter cells, luminescence, 24 h. Potency, µM (top dose mostly 38.3 µM), inactives show at the highest dose activity change, negative = inhibition, most hits filed as inhibitors. 410,000 tested, 0.13% active. AID 624418, 2012;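 further: loss of luciferase light is scored as toxicity; on the % scale 0 is the no-effect control and ±100 the full control effect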
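1536-well qHTS counterscreen of the MLSMR; 200 cells/uL, 12 h pre-incubation, 23 nL cpd, 24 h at 37 deg C 5% CO2, luciferase detection reagent, 12 min RT, luminescence. Inhibition = undesired.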
Numbers without * were called inactive; i = inactive; ? = inconclusive; . = no result given; [ ] = dose if it differs, or a comment. Unless noted, the call rests on the fitted dose curve; in most records, active means well fitted curve in the direction sought with a large enough effect; inconclusive means small, poorly fitted or top-dose-only effect, or another doubt; inactive means no such curve, though single readings can be large; an effect the other way counts as inactive or inconclusive. Potency means the concentration at half of the fitted maximal effect.

SMILES | ClpP mod | GLP1R ag | GLP-1R inv ag | HEK293 tox
O=C(/C=C/c1ccc2c(c1)OCO2)NCCSCc1cccc(Cl)c1 | 31.6µM* | 3.2% | ? | 14.6%
COc1ccc(Nc2ncc3c(n2)CCN(Cc2sccc2C)C3)c(OC)c1 | ? | . | -0.3% | 1.4%
O=C(COc1ccccc1[N+](=O)[O-])Nc1cc(-c2nc3cc(Cl)ccc3o2)ccc1Cl | 4.7% | 21.3% | 15.7% | 3.3%
CC(=O)c1cccc(NC(=O)C(OC(=O)/C=C/c2ccc3c(c2)OCO3)c2ccccc2)c1 (stereo not drawn) | 28.2µM* | -6.6% | -2.3% | 3.0%
Cc1ccc(-n2cnc3scc(-c4cccs4)c3c2=O)cc1 | -13.9% | 0.8% | 10µM* | -6.0%
O=C1c2[nH]nc(-c3ccc(F)cc3)c2C(c2ccccc2F)N1c1ccccc1 (stereo not drawn) | 3.0% | . | ? | 8.5%
CCOc1ccc(NC(=O)C2CCN(S(=O)(=O)c3ccc4c(c3)oc(=O)n4C)CC2)cc1 | 0.1% | 0.5% | 13.8% | 4.9%
CCOc1ccc(NC(=O)CSc2nnc(C)n2C2CC2)cc1S(=O)(=O)N1CCCC1 | 25.1µM* | -12.7% | 14.4% | 11.2%
CC1=C(C(=O)Nc2ccc(Cl)cc2)C(c2ccccc2C)n2ncc(C(=O)Nc3ccc(C)cc3)c2N1 (stereo not drawn) | 31.6µM* | . | 2.82µM* | 0.2%
O=C1CC(=C(c2ccccc2)c2ccccc2)C(=O)N1CCCN1CCN(c2cccc(Cl)c2)CC1 | 0.3% | -17.2% | ? | -10.5%
Cc1cc(C(=O)O)c(=O)[nH]c1C | 25.1µM* | 1.5% | 9.1% | 3.1%
CCOC(=O)c1ccc(NC(=S)Nc2cccc(C)n2)cc1 | -0.4% | 7.8% | 0.0% | 1.26µM*
O=C(c1cc(C2CC2)nn1-c1ccccc1)N1CCN(Cc2ccccc2F)CC1 | -1.1% | 0.5% | 8.91µM* | 1.2%
COc1ccc(-c2nnc(SCC(=O)NC3CCCC3)nc2-c2ccc(OC)c(OC)c2)cc1OC | ? | . | ? | 0.2%
O=C(NC(NC(=S)Nc1ccccc1C(=O)O)C(Cl)(Cl)Cl)c1ccco1 (stereo not drawn) | 28.2µM* | -1.6% | 0.0% | 60.9%
CCC(C)(C)NC(=O)C1CCN(c2nc(C)cc(C)n2)CC1 | 14.1µM* | -0.8% | 4.1% | 1.5%
COc1cccc(/C=C2\SC(=S)N(CCCC(=O)N3CCCCC3CCO)C2=O)c1 (stereo not drawn) | 1.6% | -3.5% | ? | -27.9%
Cc1ccc(N=Nc2[nH]c3ccccc3c2O)cc1 | 25.1µM* | -2.3% | 6.3% | 8.2%
Clc1ccc(-c2csc(Nc3ccccc3)[n+]2Cc2ccco2)c(Cl)c1 | -0.5% | -5.3% | 2.82µM* | 6.2%
CC(C)C[C@H](NC(=O)c1[nH]cnc1C(=O)N[C@@H](C)c1ccccc1)C(=O)OCc1ccccc1 | -1.2% | -1.0% | 4.47µM* | -13.2%
COc1ccc(N2CC(NC(=O)c3ccc(S(=O)(=O)N4CCCC4)cc3)CC2=O)cc1 (stereo not drawn) | -0.8% | . | 5.7% | -0.1%
Cc1ccc2[nH]c3c(c2c1)CN(C(=O)CN1CC(C)OC(C)C1)CC3 (stereo not drawn) | -3.3% | 6.3% | -29.2% | 58.1%
COc1ccc(NC(=O)C(C2CC2)n2c(=O)c(-c3cc4ccccc4[nH]3)nc3ccccc32)cc1 (stereo not drawn) | -14.4% | . | ? | i
CSc1nnc(-c2sc(-c3ccccc3)nc2C)n1C | 25.1µM* | -2.0% | 0.0% | 7.5%
O=C(/C=C/c1ccc2c(c1)OCO2)NCCCN1CCOCC1 | 15.8µM* | 3.9% | 23.3% | 7.8%
SMILES | ClpP mod | GLP1R ag | GLP-1R inv ag | HEK293 tox
Cc1ccc2nc(-c3ccc(SCC(=O)Nc4nnc(C)s4)nc3)[nH]c2c1 | -1.2% | 5.2% | ? | ?
NC(CSC1(c2ccc(Cl)cc2)c2ccccc2-c2ccccc21)C(=O)O (stereo not drawn) | -2.1% | -3.7% | 7.94µM* | -8.1%
COc1cccc2cc(-c3nc(-c4ccccc4)c(C)s3)c(=O)oc12 | -3.9% | . | . | .
O=S(=O)(c1ccc(Br)cc1)c1nnn2c1nc(NCc1ccc3c(c1)OCO3)c1sccc12 | -3.9% | . | 9.4% | 4.7%
Cc1cccc(NC(=O)c2cccc(Cn3cc(Br)c([N+](=O)[O-])n3)c2)c1C | ? | 4.8% | 10µM* | -15.4%
COc1c(OC)c(O)c2c(=O)c(O)c(-c3ccccc3)oc2c1OC | 0.2% | -2.7% | ? | -14.0%
CC1Cn2c(C(=O)NCc3cccc(Br)c3)cc3cccc(c32)S1 (stereo not drawn) | 31.6µM* | . | ? | 0.6%
CN(C)S(=O)(=O)N(CC(=O)NCCSCc1ccc(Cl)cc1Cl)c1ccccc1 | -0.4% | 18.6% | ? | 2.2%
Cc1cc(NC(=O)COC(=O)c2ccccc2NCCO)no1 | 15.8µM* | 0.0% | 14.0% | 13.8%
CCOc1ccc(S(=O)(=O)NCC2CCCO2)c2ccccc12 (stereo not drawn) | -2.6% | 9.1% | ? | 0.7%
Nc1c(C(=O)c2ccccc2)sc(Nc2ccc(Cl)c(Cl)c2)c1C(=O)Nc1ccccc1 | 1.0% | . | ? | ?
O=C(NCc1cccs1)c1cnc2ccccn2c1=O | 25.1µM* | 6.9% | 8.3% | 4.9%
O=C(Nc1ccccc1Sc1ccccc1)c1ccccc1 | -2.1% | 5.3% | 11.2µM* | 21.7%
N/C(CC(=O)NC1CCCCC1)=N\OCC(=O)Nc1ccc(Cl)c(Cl)c1 | . | 10.0% | 22.4µM* | 6.1%
COc1ccc(-c2cc(C(F)(F)F)nc(NCc3ccc(Cl)cc3)n2)cc1 | 4.2% | -5.0% | ? | 0.1%
Cc1ccc2nc(-c3ccc(NC(=O)CN(c4ccccc4C)S(C)(=O)=O)cc3)sc2c1 | 25.1µM* | -10.6% | ? | 10.5%
CCOC(=O)c1cc(-c2ccccc2)n(CC(=O)Nc2ccc(CC)cc2)c1C | -3.2% | . | -7.1% | 15.0%
CCOCCc1nn2c(=O)cc(COC(=O)COc3ccc(C)c(C)c3)nc2s1 | -1.4% | . | 0.4% | 7.7%
Cc1cc(C)nc(N2CCC(C(=O)O)CC2)n1 | 20µM* | 5.2% | 0.3% | 17.5%
CCOc1ccccc1CN1CCN(Cc2ccc(C)o2)CC1CCO (stereo not drawn) | 1.0% | 9.4% | -10.6% | 4.1%
CCOC(=O)c1ccccc1NC(=O)C(=O)Nc1ccc2nc3n(c(=O)c2c1)CCCCC3 | 2.4% | . | 3.2% | -8.5%
Cc1nc(SCC(=O)Nc2ccc3c(c2)OCCO3)nc(C)c1C | 20µM* | 8.2% | 14.7%[0.307 µM] | 7.1%[0.307 µM]
COc1ccc(C2C(C(=O)c3ccccc3)=C(C)Nc3nc4ccccc4n32)c(OC)c1 (stereo not drawn) | 0.6% | 0.6% | -9.0% | -3.1%
O=C(NCc1ccccc1Cl)c1cc2cccc3c2n1CCS3 | 28.2µM* | . | ? | 1.0%
CC(C)=CCC(C)(C)CNC(=O)NC1CCCCC1 | 1.0% | -2.7% | 10µM* | -0.8%
COc1ccc2oc(C(=O)OCC(=O)Nc3cccc(S(=O)(=O)N4CCOCC4)c3)c(C)c2c1 | . | 17.7% | -26.9% | 5.2%
CCc1ccc(N(C(=O)c2ccoc2C)C(C(=O)NC2CCCC2)c2ccc(OC)cc2)cc1 (stereo not drawn) | -2.4% | -4.4% | 10µM* | ?
COc1ccccc1N(C)S(=O)(=O)c1ccc(Cl)c(C(=O)NNC(=O)c2ccccc2O)c1 | -0.4% | -3.0% | 11.2µM* | -12.0%
COc1ccccc1N1CCN(c2ccc(=O)n(CC(=O)Nc3ccc(F)c(F)c3)n2)CC1 | -17.0% | . | -13.7% | 13.1%
CC1(C)CC2CC(C)(CN2C(=O)c2cc(-c3ccc(F)cc3)on2)C1 (stereo not drawn) | . | 7.3% | ? | -0.5%

Screens as filed in PubChem.
